The source of these data is the supplement of paper PMC3334620.

Over roughly 33,000 sequences, “E-score (-0.5 to 0.5)” has its median near -0.04; the highest 2% begin near 0.36. Only a selection was taken, and the highest values are over-represented in it overall.

This assay has as its target T1, Hmlalpha2 (UniProt P0CY09).
T1 sequence: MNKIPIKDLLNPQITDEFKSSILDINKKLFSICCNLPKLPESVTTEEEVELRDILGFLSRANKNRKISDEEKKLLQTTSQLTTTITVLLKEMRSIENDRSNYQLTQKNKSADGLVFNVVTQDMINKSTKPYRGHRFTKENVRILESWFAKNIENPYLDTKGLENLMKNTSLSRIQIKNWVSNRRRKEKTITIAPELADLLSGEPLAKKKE
Kind of assay: PBM E-score (8-mer binding enrichment) (E-score (-0.5 to 0.5)); higher = stronger / more preferred TF binding. The following applies: protein concentration: 200 nM; construct: GST-full length. How it is done: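 Universal 'all 10-mer' protein binding microarrays (Agilent AMADID 015681) probed with GST-tagged S. cerevisiae TFs (full-length or DBD) made by in vitro transcription/translation (PURExpress), about 100-200 nM. Bound TF was detected with fluorescent anti-GST. Each ungapped 8-mer (which stands for itself and its reverse complement) is scored by the PBM enrichment score (E-score), a modified Wilcoxon-Mann-Whitney statistic from -0.5 to +0.5, computed with the Universal PBM Analysis Suite. Scale: above 0.35 generally sequence-specific binding.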
For the sequence GGTACAAA, the “PBM E-score” value is 0.138.

For GAAGTCGA, the “PBM E-score” value amounted to -0.0459.

As for CGGTGGAC, the “PBM E-score” value was determined as -0.136.

For AGATGTTC, the “PBM E-score” value was determined as 0.0875.

With TACGTATA, the “PBM E-score” value was 0.327.

As for CTACACGA, the “PBM E-score” value worked out at 0.451.

In the case of ACATACAC, the “PBM E-score” value came to 0.404.

On to GAGTGTAA, for which the “PBM E-score” value is 0.295.

Regarding TATCCTAA, the “PBM E-score” value is 0.00317.

Take AATAACAG: the “PBM E-score” value was 0.307.

Consider GCACGGAC, for which the “PBM E-score” value came out at -0.0335.

Consider GTACACGA, for which the “PBM E-score” value was found to be 0.425.

For the sequence CAAACACA, the “PBM E-score” value is 0.334.

For the sequence CTGTTATA, the “PBM E-score” value was 0.29.

On to GACTACAC, for which the “PBM E-score” value came out at 0.362.

In the case of ACACGCTG, the “PBM E-score” value came to 0.355.

AATACGCA: the “PBM E-score” value came to 0.385.

For the sequence CTATTACC, the “PBM E-score” value was -0.0498.

As for AAGATGTA, the “PBM E-score” value was found to be 0.268.

Consider GGTATACA, for which the “PBM E-score” value was 0.254.

With AAAGGCTC, the “PBM E-score” value was -0.223.

Take ACATGCCT: the “PBM E-score” value was 0.3.

AGTAGTCA: the “PBM E-score” value was found to be -0.00856.

With CGGTTACA, the “PBM E-score” value was determined as 0.367.

CAGATTTC: the “PBM E-score” value is -0.132.

With AGCGTGTA, the “PBM E-score” value was 0.472.

For the sequence CCAGTGAC, the “PBM E-score” value was -0.125.

Turning to ACATACCA, the “PBM E-score” value was 0.227.

GATGTTAA: the “PBM E-score” value came out at 0.383.

Consider GTTGTACA, for which the “PBM E-score” value was 0.424.

For ATACGCAA, the “PBM E-score” value worked out at 0.347.

ACAACAAA: the “PBM E-score” value is 0.284.

Consider TATAAACA, for which the “PBM E-score” value amounted to 0.358.

Take CTGTTATC: the “PBM E-score” value stood at -0.00298.

Turning to GCTGAAGC, the “PBM E-score” value was determined as -0.14.

For the sequence ATATGTGA, the “PBM E-score” value came out at 0.234.

Regarding ACTCTACT, the “PBM E-score” value came to 0.0373.

As to CGGTGCGA, the “PBM E-score” value came out at -0.141.

On to AGTACAAA, for which the “PBM E-score” value was 0.161.

In the case of AGCACGAA, the “PBM E-score” value amounted to 0.167.

Regarding CGTCCTAA, the “PBM E-score” value amounted to -0.108.

For GCTGTTAC, the “PBM E-score” value was -0.0161.

As to GCTTCAAC, the “PBM E-score” value was 0.0375.

In the case of ATGACACA, the “PBM E-score” value is 0.302.

As to TGTTTTAA, the “PBM E-score” value came to 0.382.

Regarding CTTACTCA, the “PBM E-score” value is -0.0475.

As for GAATACCC, the “PBM E-score” value is -0.19.

GTGTAAAC: the “PBM E-score” value worked out at 0.474.

With GAACATGA, the “PBM E-score” value came out at 0.31.

Turning to GACCTCGC, the “PBM E-score” value was -0.148.

With CCGTAATC, the “PBM E-score” value came to -0.00299.

Take ATGAGGAA: the “PBM E-score” value was 0.0377.

For the sequence ACACGGCT, the “PBM E-score” value was 0.32.

Take CACCTTCC: the “PBM E-score” value amounted to -0.11.

Regarding AAGCATGT, the “PBM E-score” value turned out to be 0.377.

On to ACGTAAGC, for which the “PBM E-score” value came out at 0.0597.

AATATTAC: the “PBM E-score” value amounted to 0.381.

As to AGTCTCTC, the “PBM E-score” value was -0.306.

Regarding AGTCTGCC, the “PBM E-score” value is -0.184.

In the case of AGGTTAAT, the “PBM E-score” value was 0.182.

Take CTGTCAAA: the “PBM E-score” value was 0.18.

As for GACATGCC, the “PBM E-score” value is 0.212.

With GGATCCTA, the “PBM E-score” value came out at -0.154.

Turning to CCTCAGCG, the “PBM E-score” value worked out at -0.255.

ATACATCC: the “PBM E-score” value was 0.308.

On to GAGTTAAC, for which the “PBM E-score” value is 0.234.

For the sequence CACACACA, the “PBM E-score” value is 0.228.

As for AAGTACAG, the “PBM E-score” value worked out at 0.0583.

In the case of CCGTGTAC, the “PBM E-score” value stood at 0.422.

Turning to GATTTTGA, the “PBM E-score” value was determined as 0.12.

ATTGTGTA: the “PBM E-score” value is 0.42.

On to ATCACGAT, for which the “PBM E-score” value is -0.0443.

For the sequence ACAATTTA, the “PBM E-score” value turned out to be 0.173.

Regarding GCCGTGCA, the “PBM E-score” value came out at 0.0721.

Consider ACAGTGTA, for which the “PBM E-score” value is 0.244.

Turning to CACTCGCA, the “PBM E-score” value turned out to be 0.0187.

Consider AGGAAAAA, for which the “PBM E-score” value stood at 0.00347.

ATTACAAT: the “PBM E-score” value turned out to be 0.385.

In the case of GCCATGGA, the “PBM E-score” value was found to be -0.178.

Turning to ATTTTTAA, the “PBM E-score” value came out at 0.237.

As for ACAACACG, the “PBM E-score” value was determined as 0.417.

Regarding GTCATGTA, the “PBM E-score” value amounted to 0.442.

Consider GGTCTATA, for which the “PBM E-score” value turned out to be 0.121.

For TGTACAAA, the “PBM E-score” value turned out to be 0.422.

For the sequence CTTGTTAC, the “PBM E-score” value is 0.274.

GGTATTAA: the “PBM E-score” value was 0.083.
